Experimental findings from PMC5700166 are described below.

For this test, the target named is T1, GST-Nv-NF-kB (Ser allele) (Nematostella vectensis, UniProt A7UNT2 2-411).
T1 sequence: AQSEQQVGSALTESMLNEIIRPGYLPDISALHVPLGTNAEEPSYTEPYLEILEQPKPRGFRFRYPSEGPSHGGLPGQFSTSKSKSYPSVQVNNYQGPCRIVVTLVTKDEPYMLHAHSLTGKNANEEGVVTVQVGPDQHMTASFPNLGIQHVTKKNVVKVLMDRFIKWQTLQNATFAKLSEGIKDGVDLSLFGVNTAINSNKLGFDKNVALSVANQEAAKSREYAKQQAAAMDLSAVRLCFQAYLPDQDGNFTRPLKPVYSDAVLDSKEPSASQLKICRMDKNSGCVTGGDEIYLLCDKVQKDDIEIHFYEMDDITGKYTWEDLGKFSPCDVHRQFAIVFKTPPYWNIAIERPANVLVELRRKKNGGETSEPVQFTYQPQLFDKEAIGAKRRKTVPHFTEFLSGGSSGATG
As to the kind of experiment: protein-binding microarray (PBM); PBM: ~300 nM protein, 6 mM HEPES pH 7.8, 80 mM KCl, 0.5 mM EDTA, 0.5 mM EGTA, 6% glycerol, 35 ng/ul poly-dIdC, 1% milk, 1 h, room temperature; Ap Aiptasia and Nv Nematostella (sea anemones) / Co Capsaspora / Aq Amphimedon (sponge) / Dm Drosophila / Hu human; RHD is the Rel homology domain; high values mean tight binding. The following applies: dsDNA, one strand shown.
For “CCGATTAACATCAAAAAGCCCCGTGATGTTAATCGGGTCTTGATTCGCTTGACGCTGCTG”, the binding signal worked out at 6.26 z-score.

“CCGATTAACATCAAGGGGGGACTTGATGTTAATCGGGTCTTGATTCGCTTGACGCTGCTG” registered a binding signal of 4.99 z-score. Turning to “CCGATTAACATCAGACCCCCCCCTGATGTTAATCGGGTCTTGATTCGCTTGACGCTGCTG”, the binding signal came out at 3.56 z-score. In the case of “CCGATTAACATCAGGGGGTTATATGATGTTAATCGGGTCTTGATTCGCTTGACGCTGCTG”, the binding signal was 6.26 z-score. Consider “CCGATTAACATCAGGCATCCCCCTGATGTTAATCGGGTCTTGATTCGCTTGACGCTGCTG”, for which the binding signal stood at 4.92 z-score. “CCGATTAACATCAGATAACCCCCTGATGTTAATCGGGTCTTGATTCGCTTGACGCTGCTG”: the binding signal was 5.95 z-score. In the case of “CCGATTAACATCACGAAAACCCCTGATGTTAATCGGGTCTTGATTCGCTTGACGCTGCTG” it was 5.71 z-score; in that of “CCGATTAACATCAGGCATTCCCATGATGTTAATCGGGTCTTGATTCGCTTGACGCTGCTG”, 1.11 z-score.

Sequence “CCGATTAACATCAAATACCCCCCTGATGTTAATCGGGTCTTGATTCGCTTGACGCTGCTG” registered a binding signal of 6.55 z-score. “CCGATTAACATCACGGGAATGCCTGATGTTAATCGGGTCTTGATTCGCTTGACGCTGCTG” registered a binding signal of 1.33 z-score. “CCGATTAACATCAAAAAATCCCTTGATGTTAATCGGGTCTTGATTCGCTTGACGCTGCTG” yielded a binding signal of 5.87 z-score. For “CCGATTAACATCAGGGGGTGGAATGATGTTAATCGGGTCTTGATTCGCTTGACGCTGCTG”, the binding signal stood at 4.75 z-score. The same measure for “CCGATTAACATCACCTCCCCCCCTGATGTTAATCGGGTCTTGATTCGCTTGACGCTGCTG”: 4.34 z-score; for “CCGATTAACATCAGAACATCCCCTGATGTTAATCGGGTCTTGATTCGCTTGACGCTGCTG”: 6.48 z-score; for “CCGATTAACATCAAAAGCCCCCATGATGTTAATCGGGTCTTGATTCGCTTGACGCTGCTG”: 5.01 z-score.

The sequence “CCGATTAACATCAAAGCACCCCCTGATGTTAATCGGGTCTTGATTCGCTTGACGCTGCTG” registered a binding signal of 4.9 z-score. The same measure for “CCGATTAACATCACAGAAACCCCTGATGTTAATCGGGTCTTGATTCGCTTGACGCTGCTG”: 4.97 z-score; for “CCGATTAACATCAACAACCCCCCTGATGTTAATCGGGTCTTGATTCGCTTGACGCTGCTG”: 5.06 z-score; for “CCGATTAACATCAATACCCCCCCTGATGTTAATCGGGTCTTGATTCGCTTGACGCTGCTG”: 4.49 z-score. Sequence “CCGATTAACATCAAAAGCCCCCCTGATGTTAATCGGGTCTTGATTCGCTTGACGCTGCTG” registered a binding signal of 4.86 z-score.

“CCGATTAACATCAAGGGGGATACTGATGTTAATCGGGTCTTGATTCGCTTGACGCTGCTG” registered a binding signal of 5.52 z-score. On to “CCGATTAACATCAAGGAGTCCCCTGATGTTAATCGGGTCTTGATTCGCTTGACGCTGCTG”, for which the binding signal turned out to be 5.36 z-score.

Consider “CCGATTAACATCAAAAAACCCCGTGATGTTAATCGGGTCTTGATTCGCTTGACGCTGCTG”, for which the binding signal stood at 6.46 z-score.

In turn, “CCGATTAACATCAGATTTACCGCTGATGTTAATCGGGTCTTGATTCGCTTGACGCTGCTG” had a binding signal of 1.31 z-score. In turn, “CCGATTAACATCAGGGGGGAACATGATGTTAATCGGGTCTTGATTCGCTTGACGCTGCTG” had a binding signal of 6.09 z-score. The sequence “CCGATTAACATCAAGGGGGGTTATGATGTTAATCGGGTCTTGATTCGCTTGACGCTGCTG” yielded a binding signal of 5.24 z-score. In the case of “CCGATTAACATCAAAGAGTCCCCTGATGTTAATCGGGTCTTGATTCGCTTGACGCTGCTG” it was 6.03 z-score. In the case of “CCGATTAACATCAGATAAACCCCTGATGTTAATCGGGTCTTGATTCGCTTGACGCTGCTG” it was 3.09 z-score; in that of “CCGATTAACATCAGGCGTTCCCCTGATGTTAATCGGGTCTTGATTCGCTTGACGCTGCTG”, 5.77 z-score. “CCGATTAACATCAATATCCCCCCTGATGTTAATCGGGTCTTGATTCGCTTGACGCTGCTG” gave a binding signal of 6.44 z-score. Take “CCGATTAACATCAAAATTCCCTGTGATGTTAATCGGGTCTTGATTCGCTTGACGCTGCTG”: the binding signal stood at 6.24 z-score. “CCGATTAACATCAGGGGATATAATGATGTTAATCGGGTCTTGATTCGCTTGACGCTGCTG” gave a binding signal of 6.48 z-score. In the case of “CCGATTAACATCAGGGGGGATACTGATGTTAATCGGGTCTTGATTCGCTTGACGCTGCTG” it was 4.8 z-score; in that of “CCGATTAACATCAAGGGGGAGGGTGATGTTAATCGGGTCTTGATTCGCTTGACGCTGCTG”, 3.99 z-score. The same measure for “CCGATTAACATCAAGGGGGGGAATGATGTTAATCGGGTCTTGATTCGCTTGACGCTGCTG”: 6 z-score; for “CCGATTAACATCAGGAGACCCCCTGATGTTAATCGGGTCTTGATTCGCTTGACGCTGCTG”: 2.64 z-score; for “CCGATTAACATCAGTACCGCGAATGATGTTAATCGGGTCTTGATTCGCTTGACGCTGCTG”: 1.29 z-score. Consider “CCGATTAACATCAAGAAAATCCCTGATGTTAATCGGGTCTTGATTCGCTTGACGCTGCTG”, for which the binding signal turned out to be 4.75 z-score. Turning to “CCGATTAACATCAGTTGTCCCGCTGATGTTAATCGGGTCTTGATTCGCTTGACGCTGCTG”, the binding signal was determined as 1.42 z-score.

With “CCGATTAACATCACAGAGTCCCCTGATGTTAATCGGGTCTTGATTCGCTTGACGCTGCTG”, the binding signal came out at 6.04 z-score.
